Several values for one entry are separate records, joined by “and”; a condition that tells them apart may be missing. Equal entries are not always repeated. Inconclusive results are not listed. Some compounds were tested as several samples or in several runs, with calls that do not always agree. Activity calls are given as the source filed them. The call rests on the fitted dose curve; in most records, active means well fitted inhibition curve with a large enough effect; inconclusive means small, poorly fitted or top-dose-only effect; inactive means no such curve, though single readings can be large or run the other way.
target: Cytochrome P450 2C19 (Homo sapiens) (UniProt P33261); experiment: qHTS Assay for Inhibitors and Substrates of Cytochrome P450 2C19 (AID 899); conditions: recombinant CYP2C19, luciferin-H EGE luminescence; series mostly up to 57.1 µM; further: nearly all actives have a fitted effect of over 60% in size
Procedure: NIH Molecular Libraries Screening Centers Network [MLSCN]
NIH Chemical Genomics Center [NCGC]
The P450 gene superfamily is involved in the metabolism and clearance of xenobiotics. This assay used human CYP2C19 to measure the hydroxylation of ethylene glycol ester of 6' deoxyluciferin (Luciferin-H EGE; […]) to luciferin. The luciferin is then measured by luminescence after the addition of a luciferase detection reagent. Luciferin-H EGE concentration in the assay was equal to its KM for CYP2C19. Inhibitors and some substrates limit the production of luciferin, and decrease measured luminescence.
NCGC Assay Protocol Summary:
Two uL of enzyme and substrate mix (final concentrations: 5nM CYP2C19, 10uM Luciferin-H EGE, 50mM KPO4) were dispensed into a white, solid bottom 1536-well microtiter plate. 23nL of compound was transferred by a pin tool. The plate was incubated at 37C for 10 min. Two uL of an NADPH regeneration solution (Promega supplied reagent) was dispensed and the reaction was allowed to continue for 60 min at 37C. Then the reaction was stopped by reconstituted luciferin detection buffer. After another 20 min of incubation the plate was read on the ViewLux (Perkin Elmer) at 60 sec exposure and 2x2 binning. This protocol was carried out with Promega-Glo reagents and further information can be found at http://www.promega.com/tbs/tb325/tb325.pdf. Data were normalized to the to AC100 inhibition (57uM ketoconazole).
Keywords: P450, CYP2C19, Luciferase, MLSMR, MLSCN, NIH Roadmap, qHTS, NCGC
Potency means the concentration at half of the fitted maximal effect.

Cytochrome P450 2C19 (Homo sapiens), sequence (P33261 whole entry, looked up): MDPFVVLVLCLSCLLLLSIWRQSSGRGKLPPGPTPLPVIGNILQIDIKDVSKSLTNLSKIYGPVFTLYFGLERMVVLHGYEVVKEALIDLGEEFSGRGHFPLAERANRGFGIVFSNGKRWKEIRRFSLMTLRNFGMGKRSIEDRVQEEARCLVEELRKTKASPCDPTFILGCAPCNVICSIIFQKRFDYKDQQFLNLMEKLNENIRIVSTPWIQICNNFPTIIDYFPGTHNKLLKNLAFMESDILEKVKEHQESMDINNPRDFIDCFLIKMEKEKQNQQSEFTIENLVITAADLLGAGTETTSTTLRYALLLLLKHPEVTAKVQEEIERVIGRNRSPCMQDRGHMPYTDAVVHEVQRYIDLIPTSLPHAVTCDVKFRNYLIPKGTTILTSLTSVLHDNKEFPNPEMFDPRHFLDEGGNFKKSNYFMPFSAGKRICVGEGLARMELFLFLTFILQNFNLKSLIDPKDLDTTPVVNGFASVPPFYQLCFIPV

Row | SMILES | Potency | outcome
1 | Oc1ccccc1O | inactive | –
2 | Clc1ccccc1-c1nc(-c2ccncc2)no1 | 0.0631 µM (active) | –
3 | O=C(Nc1ccccc1)c1cc([N+](=O)[O-])ccc1Cl | inactive and 794 nM (active) | –
4 | COc1ccccc1N1CCN(CCCCNS(=O)(=O)c2cccc3c(N(C)C)cccc23)CC1 | 0.501 µM (active) | –
5 | c1cnc2c(c1)ccc1cccnc12 | inactive | –
6 | O=C1C(SCCO)=C(SCCO)C(=O)c2ccccc21 | 501 nM (active) and 79.4 nM (active) | –
7 | Cc1cc(NC(=O)Nc2ccc3c(ccn3C)c2)sn1 | inactive and 3.16 µM (active) | –
8 | N#C/C(=C\c1ccc(O)c(O)c1)C(=O)NCc1ccccc1 | inactive | –
9 | O=c1[nH]c2cc([N+](=O)[O-])c([N+](=O)[O-])cc2[nH]c1=O | inactive | –
10 | N=c1ccn2c(n1)O[C@H]1[C@H](O)[C@@H](CO)O[C@H]12 | inactive | –
11 | Nc1ccc(O)c(C(=O)O)c1 | 5.01 µM (active) | –
12 | CCC1C(=O)OCC1Cc1cncn1C (stereo not drawn) | 7.94 µM (active) | –
13 | O=C(O)c1cc([N+](=O)[O-])ccc1NCCCc1ccccc1 | inactive | –
14 | Oc1cc2c(cc1O)CN(C(=S)NCCc1ccc(Cl)cc1)CCC2 | 5.01 µM (active) and 316 nM (active) | –
15 | N[C@H](CCCP(=O)(O)O)C(=O)O | inactive | –
16 | Fc1ccc(C(OCCCc2cnc[nH]2)c2ccc(F)cc2)cc1 | 0.004 µM (active) | –
17 | COC(=O)c1c(C)[nH]c(C)c1C(=O)c1ccccc1Cc1ccccc1 | 0.1 µM (active) | –
18 | NC(N)=NC(=O)c1nc(Cl)c(N2CCCCCC2)nc1N | 5.01 µM (active) | –
19 | CCCSc1ccc2nc(NC(=O)OC)[nH]c2c1 | – | inactive
20 | CC(C)(C=O)Cc1cc(C(C)(C)C)c(O)c(C(C)(C)C)c1 | inactive | –
21 | O=C(O)c1cc(=O)c2c(Cl)cc(Cl)cc2[nH]1 | inactive | –
22 | CN=c1nc(-c2ccccc2)n(-c2ccccc2)s1 | 3.16 µM (active) | –
23 | Cc1ccc(O)c(N=Nc2ccccc2)n1 | 3.98 µM (active) and inactive | –
24 | Nc1cc(-c2ccncc2)c[nH]c1=O | 5.01 µM (active) | –
25 | CC(=O)SCC[N+](C)(C)C | inactive | –
26 | CN(C)C(N)=NCCC[C@H](N)C(=O)O | inactive | –
27 | N.N.O=C(O)C1(C(=O)O)CCC1.[Pt] | 3.98 µM (active) | –
28 | COc1cc2c(CCNC(C)=O)c[nH]c2cc1Cl | inactive and 5.01 µM (active) | –

From PubChem BioAssay (NCATS)
